# Records with an inconclusive call do not appear. Values without a mark were called inactive. Active and inactive are the calls of the source. The call rests on the fitted dose curve; in most records, active means well fitted inhibition curve with a large enough effect; inconclusive means small, poorly fitted or top-dose-only effect; inactive means no such curve, though single readings can be large or run the other way.
# Molecular target: Cytochrome P450 3A7 (Homo sapiens) (UniProt P24462)
# Experiment: Cytochrome P450 family 3 subfamily A member 7 (CYP3A7) small molecule antagonists: luciferase biochemical qHTS assay (AID 1963596); further: nearly all actives have a fitted effect of over 40% in size
# Details: P450-Glo CYP3A7 enzyme luminescence, 1 h; series mostly up to 57.4 µM; activity change, negative = inhibition: at the top concentration
# Outline: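 P450-Glo luminescent assay: CYP3A7 enzyme converts a proluciferin substrate to luciferin, detected by luciferase reagent; light proportional to activity. Compounds in DMSO preincubated 10 min with enzyme-substrate mix at room temperature, then NADPH regeneration added for 1 h.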
# On the % scale 0 is the no-effect control and ±100 the full control effect; potency means the concentration at half of the fitted maximal effect.
# Cytochrome P450 3A7 (Homo sapiens), sequence (P24462 whole entry, looked up): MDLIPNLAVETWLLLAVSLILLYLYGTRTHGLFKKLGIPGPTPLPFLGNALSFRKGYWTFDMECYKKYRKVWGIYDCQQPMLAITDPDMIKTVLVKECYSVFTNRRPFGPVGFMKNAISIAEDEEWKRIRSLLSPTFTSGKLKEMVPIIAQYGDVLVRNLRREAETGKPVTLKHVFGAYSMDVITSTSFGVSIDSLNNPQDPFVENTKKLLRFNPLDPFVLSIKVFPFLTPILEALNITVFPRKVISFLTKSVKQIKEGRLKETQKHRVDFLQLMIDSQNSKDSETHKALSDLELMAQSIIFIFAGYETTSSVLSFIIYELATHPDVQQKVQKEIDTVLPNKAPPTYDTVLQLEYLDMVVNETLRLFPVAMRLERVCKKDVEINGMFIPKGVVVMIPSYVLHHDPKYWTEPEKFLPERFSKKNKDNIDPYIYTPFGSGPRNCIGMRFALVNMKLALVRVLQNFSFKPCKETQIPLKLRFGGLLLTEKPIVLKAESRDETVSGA
SMILES,"activity change, negative = inhibition [%]",Potency
COc1ccc(CNC(=O)c2nc(SCc3ccccc3F)ncc2Cl)cc1,0,
C=CC1=C(C(=O)O)N2C(=O)[C@@H](NC(=O)/C(=N\O)c3csc(N)n3)[C@H]2SC1 (stereo in doubt),-8.65,
CCOC(C)OCC,-2.17,
CC(C)[C@@H]1C(=O)N(S(C)(=O)=O)[C@@H]2CCN(C(=O)/C=C/CN3CCCCC3)[C@H]21,-27.6,
N#Cc1cc(CN2CCC(Nc3ncnc4sc(Cl)cc34)CC2)ccc1F,22.4,
Cc1c(O)cc2c(c1C)O[C@](C)(CCC[C@H](C)CCC[C@H](C)CCCC(C)C)CC2,-5.97,
COc1ccc(NC(=O)Cn2ccn(-c3ccc(C)c(C)c3)c(=O)c2=O)cc1Cl,-18.1,
CC(C)c1cc2c(N3CCN(C4=NCC(C)(C)S4)CC3)ncnc2s1,0,
CCn1c(=O)c(-c2ccc(-c3cncs3)cc2Cl)cc2cnc(Nc3ccc(N4CCN(C)CC4)cc3)nc21,,3.01 µM (active)
CC1(C)CC(NC(=O)C(=O)Nc2ccc(Cl)cc2)CC(C)(C)N1,5.96,
COc1ccccc1Nc1nc(-c2ccccc2F)nc2ccccc12,-2.5,
Cc1cccc(C#Cc2cc(F)cc(C#N)c2)n1,2.87,
C[C@@H]1C[C@H](C)CN(CCC(=O)Nc2ccc(Br)cc2)C1,-28.1,
CC(C)c1cc2c(cc1S(=O)(=O)O)[C@@]1(C)CCC[C@@](C)(C(=O)O)[C@@H]1CC2,-3.28,
Cc1cc(CC(=O)O)n(C)c1C(=O)c1ccc(Cl)cc1,0.803,
CN[C@H](CC(C)C)C(=O)N[C@H]1C(=O)N[C@@H](CC(N)=O)C(=O)N[C@H]2C(=O)N[C@H]3C(=O)N[C@H](C(=O)N[C@H](C(=O)O)c4cc(O)cc(O)c4-c4cc3ccc4O)[C@H](O)c3ccc(c(Cl)c3)Oc3cc2cc(c3O[C@@H]2OC(CO)[C@@H](O)[C@H](O)[C@@H]2O[C@H]2C[C@](C)(N)[C@H](O)[C@H](C)O2)Oc2ccc(cc2Cl)[C@H]1O (stereo not given in full),-5.92,
COc1ccc(C(=O)NC(c2ccc(Cl)cc2)c2cc(Cl)c3cccnc3c2O)cc1 (stereo not given),1.02,
CC1(C)OC[C@H](NC(=O)Nc2ccc(Br)cc2Br)[C@H](c2ccccc2)O1,0,
COC(=O)C(CC1CCCC1)c1ccc(S(C)(=O)=O)cc1 (stereo not given),-10.6,
CCC[C@H](N[C@@H](C)C(=O)N1[C@H](C(=O)O)C[C@@H]2CCCC[C@@H]21)C(=O)OCC,-0.139,

SMILES,"activity change, negative = inhibition [%]",Potency
COC(=O)[C@H](Cc1cccc(C(=N)N)c1)[C@@H](C)NC(=O)c1ccc(-c2cc[n+]([O-])cc2)cc1,-7.2,
OCC=Cc1ccccc1,0,
O=c1c(-c2ccccc2)c1-c1ccccc1,-21.6,
CN(CCCOc1ccc(Cc2ccccc2)cc1)CCC(=O)O,-9.69,
O=C(Nc1cccc(Cl)c1)Nc1ccccc1OCc1cc(=O)n2ccccc2n1,0.318,
Cc1cc(NC(=O)Nc2ccc(F)c(F)c2)n(-c2ccccc2)n1,-28.5,
CCOC(N)=O,-0.648,
COc1cncc(C#Cc2ccccn2)c1,-8.7,
Nc1c(CC(=O)O)cccc1C(=O)c1ccccc1,-14.8,
CCN(CC)C(=O)c1cccnc1,5.04,
COc1cccc(-n2nc(C(=O)O)cc2-c2ccc(C3CCCCC3)c(Cl)c2)c1,0,
Cc1cc(C)cc(NC(=O)CSc2c(C(C)C)cnc3c2c(=O)n(C)c(=O)n3C)c1,0,
COc1cccc(OC)c1-c1nc(C(=O)N[C@@H](CC(C)C)C(=O)O)cn1-c1ccnc2cc(Cl)ccc12,0,
NCc1c[nH]c(=S)n1C1CCc2c(F)cc(F)cc2C1 (stereo not given),,15.1 µM (active)
COc1cc(NC(=O)c2ccccn2)ccc1Cl,7.79,
COc1ccc(-n2c(SCC#N)nc3sc4c(c3c2=O)CCCC4)cc1,14.6,
CC(C)C[C@H](NC(=O)CNC(=O)[C@H](Cc1ccc(O)cc1)NC(=O)[C@H](CO)NC(=O)[C@H](Cc1c[nH]c2ccccc12)NC(=O)[C@H](Cc1cnc[nH]1)NC(=O)[C@@H]1CCC(=O)N1)C(=O)N[C@@H](CCCN=C(N)N)C(=O)N1CCC[C@H]1C(=O)NCC(N)=O (stereo in doubt),-0.565,
CN(C)[C@@H]1C(=O)C(C(=O)NCN2CCCC2)=C(O)[C@@]2(O)C(=O)C3=C(O)c4c(O)cccc4[C@@](C)(O)C3C[C@@H]12 (stereo not given in full),-28.1,
O=C1OC2(c3ccccc31)c1cc(Br)c(O)c(Br)c1Oc1c2cc(Br)c(O)c1Br,,19.5 µM (active)
CN1CCN(c2nc(-c3ccc(C(=O)NC4(C(=O)NCC#N)CCCCC4)cc3)cs2)CC1,0.594,

# Source: PubChem BioAssay (NCATS)
